The list shows a part of the results. Entries that show only a call come without a potency. Results filed as inconclusive are left out. The source made the active and inactive calls. The call rests on the fitted dose curve; in most records, active means well fitted activation curve with a large enough effect; inconclusive means small, poorly fitted or top-dose-only effect; inactive means flat fitted curve, though single readings scatter.

Chain of Thyrotropin-releasing hormone receptor (Homo sapiens) (P34981 whole entry, looked up): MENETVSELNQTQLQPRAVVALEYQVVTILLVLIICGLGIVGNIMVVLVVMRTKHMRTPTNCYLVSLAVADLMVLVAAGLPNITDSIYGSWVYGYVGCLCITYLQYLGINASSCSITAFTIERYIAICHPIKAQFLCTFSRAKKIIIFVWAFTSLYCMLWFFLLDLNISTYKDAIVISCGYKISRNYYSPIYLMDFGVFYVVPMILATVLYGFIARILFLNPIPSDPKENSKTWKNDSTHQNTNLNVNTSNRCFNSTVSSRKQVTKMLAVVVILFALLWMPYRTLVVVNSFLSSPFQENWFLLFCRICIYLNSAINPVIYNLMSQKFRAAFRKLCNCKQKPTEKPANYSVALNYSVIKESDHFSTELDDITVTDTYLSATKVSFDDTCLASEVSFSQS

This assay has as its target Thyrotropin-releasing hormone receptor (Homo sapiens) (UniProt P34981). Kind of assay: qHTS for Small Molecule Agonists and Allosteric Enhancers of Human TRH Receptor: Confirmation Screen for Agonists. Further: nearly all actives have a fitted effect of over 75% in size. The conditions noted are these: TRHR-expressing cells, agonist activation read-out; series mostly up to 46.1 µM. The source says: NIH Chemical Genomics Center [NCGC]
NIH Molecular Libraries Probe Centers Network [MLPCN]
Assay Submitter (PI): Marvin Gershengorn
This project aims to identify small drug-like molecules that activate (agonists) the thyrotropin releasing hormone (TRH) receptor (TRHR) or enhance its TRH-stimulated activity (allosteric enhancers). TRHR, a drug-accessible cell surface receptor expressed in specific brain regions, and its ligand TRH have been implicated in several central nervous system disorders, including depression and anxiety. Small molecule TRHR agonists or allosteric enhancers that are metabolically stable and able to cross the blood-brain barrier might serve as probes to elucidate the roles of brain TRH receptors in animal models, and might be valuable as lead compounds for the development of drugs to treat patients with central nervous system disorders.
Upon TRHR-Gq activation in TRHR cells, intracellular calcium is released from stores in the endoplasmic reticulum.
For the HTS assay freshly prepared cells are plated at a density of 2000/well in 3 ul of complete DMEM medium containing 10% serum in 1536-well plates and cultured over night at 37 C in a humidified incubator with 5% CO2. The next day, 2 ul of a no wash calcium dye (ABD Bioquest) was added to the cells and plates were incubated at room temperature for 1 hour. For the assay, assay plates were loaded into the FDSS kinetic plate reader. A 10 cycle (1 second/cycle) baseline measurement is taken and then the FDSS online 1536 pintool delivers 23 nl of compound library (as well as TRH controls) to the plate. The plate is measured for kinetically at 1 cycle/sec for 180 seconds and is considered to be the agonist portion of the assay (eg, compounds which activate a positive calcium response during this portion are flagged as potential agonists). Following the 180 second read, 1 ul of either an EC20 (positive modulation assay) is delivered by an onboard pipette head. Measurements are taken kinetically for an additional 180 seconds.
TRHR FDSS Screening Protocol
1. Reagent, 3 uL 2000 cells/well 1536 TC treated Black plate in media containing 10% FCS
2. Time, 18 hours, 33.5C 5% CO2 (cells grown at 37C)
3. Reagent, 2 uL ABD fluo-8 Ca dye
4. Time, 30 min-1.5hrs hours, Room temp (6 plates/batch)
5. Detector, EX 480/EM 530C, FDSS 10 cycles baseline (1sec/cycle)
6. Compound, 23 nL of stock solution from library
7. Detector, EX 480/EM 530C, FDSS 230 cycles (1sec/cycle) Agonist mode
8. Compound, 1 ul EC20 of TRH made up in HEPES HBSS, 10 nM final
9. Detector, EX 480/EM 530C, FDSS 100 cycles (1sec/cycle) Potentiator mode
Take `COc1ccc(CCn2ccc(O)c(Cc3ccc(Cl)cc3Cl)c2=O)cc1OC`: the Potency entry was “inactive”.
